This is an account of results in paper PMC5540273 (PLoS ONE, 2017).

Test systems include BRSK1; BRSK2; BTK; BUB1; CAMK1B; CAMK1D; CAMK1G; CAMK1; CAMK2A; CAMK2B; CAMK2D; CAMK2G; CAMK4; CAMKK1; CAMKK2; CASK; CDC2L2.
Holding throughout (conditions): concentration: 1 μM, replicates: in singlicate; n = 1
In a further assay the test system is T1, CDC2L1.
T1 construct: gene CDK11B

The test system of a further assay is T2, CDC2L5.
T2 construct: gene CDK13

The next assay relates to T3, CDK11.
T3 construct: gene CDK19
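Further: KINOMEscan kinase panel screen.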

For `Cn1ccc2ncnc(Nc3ccc(Oc4cccc(Cl)c4)c(Cl)c3)c21`, the “%Inh” value with BRSK1 is reported as 13%; in the assay on BRSK2, 0%; in the assay on BTK it was 0%; with BUB1, 12%; in the assay with CAMK1B it was 0%; in the assay with CAMK1D, 11%. The “%Inh” value in the assay with CAMK1G turned out to be 5%; with CAMK1, 22%; in the assay on CAMK2A, 9%; with CAMK2B, 0%; in the assay with CAMK2D it was 5%; in the assay on CAMK2G, 8%. Further, the “%Inh” value with CAMK4 stood at 0%; in the assay on CAMKK1, 11%; in the assay on CAMKK2 it was 9%; in the assay with CASK, 9%; with CDC2L1, 22%; in the assay with CDC2L2, 5%. Also, the results for the “%Inh” value in the assay with CDC2L5 and in the assay with CDK11 were 13% and 5%, respectively.

For the compound `O=C(Nc1n[nH]c2nc(-c3ccco3)c(Br)cc12)c1ccc(CN2CCCC2)cc1.O=C(O)[C@H](O)[C@@H](O)C(=O)O` [SB-742352], the “%Inh” value turned out to be 51% in the assay on BRSK1; 24% in the assay on BRSK2; 0% with BTK; 0% in the assay with BUB1; 0% in the assay on CAMK1B; 8% in the assay on CAMK1D. For the same compound, the “%Inh” value is 0% in the assay on CAMK1G; 0% in the assay with CAMK1; 2% in the assay on CAMK2A; 0% in the assay with CAMK2B; 0% in the assay with CAMK2D; 0% in the assay with CAMK2G. For the same compound, the “%Inh” value in the assay with CAMK4, in the assay with CAMKK1, in the assay with CAMKK2, in the assay on CASK, in the assay on CDC2L1 and in the assay with CDC2L2 was 0% throughout. The “%Inh” value with CDC2L5 and with CDK11 was 0% throughout.

In the case of `COc1ccc(NC(=O)c2ccc(-c3cc(-c4nnc(C)o4)ccc3C)cc2)cc1` [GW595885], the “%Inh” value with BRSK1 worked out at 0%; in the assay on BRSK2 it was 0%; in the assay on BTK it was 0%; in the assay with BUB1, 40%; in the assay on CAMK1B it was 4%; with CAMK1D, 8%. Further, the “%Inh” value with CAMK1G was 0%; with CAMK1 it was 4%; in the assay on CAMK2A, 0%; with CAMK2B, 0%; in the assay with CAMK2D it was 0%; with CAMK2G, 8%. In addition, the “%Inh” value in the assay with CAMK4 was determined as 0%; with CAMKK1, 0%; with CAMKK2 it was 0%; with CASK, 21%; in the assay on CDC2L1, 0%; in the assay with CDC2L2, 0%. Besides, the “%Inh” value with CDC2L5 and in the assay with CDK11 was 0% throughout.

Turning to `O=C(Nc1ccccc1)Nc1ccc(Oc2ccc3nccn3n2)cc1`, the “%Inh” value in the assay with BRSK1, with BRSK2, in the assay on BTK, in the assay with BUB1, in the assay on CAMK1B and with CAMK1D was 0% each time. In addition, the “%Inh” value in the assay with CAMK1G is given as 0%; in the assay with CAMK1, 0%; in the assay on CAMK2A, 0%; in the assay on CAMK2B, 0%; in the assay with CAMK2D, 0%; in the assay on CAMK2G, 14%. Moreover, the “%Inh” value in the assay with CAMK4 is 29%; in the assay with CAMKK1, 0%; in the assay with CAMKK2, 14%; in the assay with CASK, 7%; in the assay on CDC2L1 it was 0%; in the assay on CDC2L2 it was 8%. For the same compound, the “%Inh” value in the assay with CDC2L5 and in the assay on CDK11 was 0% each time.

Turning to `COc1cc2c(Nc3cccc(NC(=O)c4ccccc4)c3)ncnc2cc1OCCCN1CCOCC1` [GSK223810], the “%Inh” value stood at 0% with BRSK1; 10% in the assay with BRSK2; 0% in the assay on BTK; 31% with BUB1; 37% in the assay with CAMK1B; 18% in the assay on CAMK1D. For the same compound, the “%Inh” value in the assay on CAMK1G worked out at 0%; in the assay with CAMK1 it was 32%; with CAMK2A it was 0%; in the assay with CAMK2B, 0%; in the assay on CAMK2D, 0%; in the assay with CAMK2G it was 15%. Besides, the “%Inh” value in the assay with CAMK4 is reported as 0%; in the assay with CAMKK1 it was 1%; with CAMKK2, 0%; in the assay with CASK it was 6%; with CDC2L1, 0%; in the assay with CDC2L2, 11%. The “%Inh” value with CDC2L5 amounted to 0%; in the assay on CDK11, 3%.

As to `Fc1cccc(COc2ccc(Nc3ncnc4cc[nH]c34)cc2Cl)c1`, the “%Inh” value in the assay on BRSK1 stood at 2%; in the assay on BRSK2 it was 0%; in the assay with BTK, 0%; in the assay with BUB1 it was 1%; in the assay on CAMK1B, 7%; with CAMK1D it was 0%. Also, the “%Inh” value was 10% in the assay with CAMK1G; 29% with CAMK1; 27% in the assay with CAMK2A; 28% in the assay on CAMK2B; 9% in the assay on CAMK2D; 11% in the assay on CAMK2G. The “%Inh” value in the assay with CAMK4 turned out to be 0%; in the assay on CAMKK1, 11%; in the assay on CAMKK2 it was 0%; in the assay with CASK, 0%; in the assay with CDC2L1, 17%; with CDC2L2, 11%. The “%Inh” value stood at 0% in the assay on CDC2L5 and 26% with CDK11.

Consider `c1ccc(-c2ccc3c(-c4ccnc(Nc5ccc6c(c5)OCCO6)n4)cnn3n2)cc1` [GW818941], for which the “%Inh” value stood at 0% in the assay with BRSK1; 0% in the assay with BRSK2; 14% in the assay on BTK; 28% with BUB1; 12% in the assay with CAMK1B; 8% with CAMK1D. In addition, the “%Inh” value is on record as 0% in the assay with CAMK1G; 29% in the assay with CAMK1; 0% in the assay with CAMK2A; 5% in the assay with CAMK2B; 0% in the assay on CAMK2D; 10% with CAMK2G. Besides, the “%Inh” value worked out at 0% in the assay on CAMK4; 0% with CAMKK1; 0% with CAMKK2; 0% in the assay with CASK; 0% in the assay with CDC2L1; 3% with CDC2L2. In addition, the “%Inh” value in the assay with CDC2L5 was determined as 0%; in the assay with CDK11, 9%.

As for `C[C@H]1CC[C@@H](C(=O)Nc2ccccc2)CN1c1cc(-c2ccc3c(N)n[nH]c3c2)nc(N)n1` [GSK2283293], the “%Inh” value in the assay on BRSK1 turned out to be 0%; in the assay with BRSK2, 0%; with BTK, 0%; with BUB1, 49%; with CAMK1B it was 23%; in the assay with CAMK1D, 17%. Also, the “%Inh” value was 0% with CAMK1G; 11% with CAMK1; 0% with CAMK2A; 0% with CAMK2B; 3% with CAMK2D; 16% in the assay with CAMK2G. Also, the “%Inh” value in the assay on CAMK4 is on record as 0%; in the assay with CAMKK1, 7%; with CAMKK2 it was 15%; in the assay with CASK, 4%; with CDC2L1, 0%; in the assay on CDC2L2, 13%. The “%Inh” value in the assay with CDC2L5 and in the assay on CDK11 was 0% in each case.

For `CC(C)(C)c1ccc(-n2cnc3c(N)ncnc32)cc1` [SKF-97263], the “%Inh” value is 18% with BRSK1; 0% in the assay with BRSK2; 0% in the assay with BTK; 18% in the assay on BUB1; 12% in the assay on CAMK1B; 9% in the assay with CAMK1D. Moreover, the “%Inh” value amounted to 0% with CAMK1G; 10% in the assay on CAMK1; 0% in the assay with CAMK2A; 0% in the assay on CAMK2B; 2% in the assay with CAMK2D; 0% in the assay with CAMK2G. Besides, the “%Inh” value amounted to 0% in the assay with CAMK4; 0% in the assay on CAMKK1; 0% in the assay with CAMKK2; 12% in the assay with CASK; 0% in the assay on CDC2L1; 0% with CDC2L2. For the same compound, the “%Inh” value was 0% in the assay with CDC2L5 and 10% in the assay on CDK11.

As for `Nc1nccc2scc(-c3ccc4c(c3)CCN4C(=O)Cc3cc(F)ccc3F)c12` [GSK2587663], the “%Inh” value in the assay with BRSK1 is 4%; in the assay on BRSK2 it was 0%; in the assay on BTK, 0%; in the assay on BUB1, 45%; in the assay on CAMK1B, 27%; in the assay on CAMK1D, 21%. In addition, the “%Inh” value in the assay with CAMK1G is on record as 4%; in the assay on CAMK1, 29%; in the assay on CAMK2A it was 0%; in the assay with CAMK2B it was 0%; in the assay on CAMK2D it was 9%; in the assay with CAMK2G, 23%. Moreover, the “%Inh” value was 0% in the assay with CAMK4; 5% in the assay on CAMKK1; 9% with CAMKK2; 22% in the assay on CASK; 0% in the assay on CDC2L1; 6% in the assay with CDC2L2. Further, the “%Inh” value in the assay on CDC2L5 is recorded as 0%; in the assay with CDK11, 61%.
